Only some compounds are listed: those with a hit (about 1.8% of all), similar ones and a draw of the others.
VCAM1 TNFa inh: reduces TNF alpha induced VCAM1 expression in HUVEC; inhibition, % at 2 µM; HUVEC TNFa-induced VCAM-1 immunofluorescence, high-content imaging; hit rate 0.48% among 95,000;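 active = inhibition above the batch mean plus 3 SD, with images confirmed as a hit by eye, cut at about 37% in these data; inconclusive = inhibition above that limit but hit not confirmed in images; inactive = inhibition not above that limit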;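 also: 0% = TNF-stimulated DMSO wells and 100% = unstimulated control wells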
IL1B NFkB pot: enhances IL-1B driven NFkB nuclear translocation; HUVEC IL-1B NFkB p65 nuclear translocation imaging; activation, % at 2 µM; hit rate 0.3% among 94,000;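 active = activation above 40%, about the mean plus 3 SD, also judged a hit on visual image review; inconclusive = activation above 40% but not a hit on visual review; inactive = activation not above 40% and no visual hit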;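 also: percent activation is computed from the nuclear over cytoplasmic p65 intensity ratio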
E-sel TNF inh: TNF alpha driven E-selectin expression inhibition. AID 1246. inhibition, % at 2 µM. HUVEC TNFa-induced E-selectin immunofluorescence, high content. hit rate 0.71% among 120,000;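 active = inhibition above the batch mean plus 3 SD, and confirmed as a hit on visual image review, cut at about 43% in these data; inconclusive = passes the inhibition cutoff but fails visual image review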;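 also: 0% = TNF-stimulated DMSO wells and 100% = unstimulated control wells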
TNFa cytotox: toxic to HUVEC cells under TNF alpha stimulation | HUVEC TNFalpha-stimulated, Hoechst cell count, imaging | cell count reduction, % at 2 µM | hit rate 0.17% among 93,000;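 active = cell count reduction exceeding the screen mean by over 5 SD, scaled to untreated wells per plate, cut at about 78% in these data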;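 also: cells counted after 24 h of TNF alpha exposure following the 1 h pretreatment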
IL1B NFkB inh: blocks IL-1B driven NFkB nuclear translocation in HUVEC cells; HUVEC IL-1B NFkB p65 nuclear translocation imaging; inhibition, % at 2 µM; hit rate 0.43% among 94,000; AID 796;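 active = inhibition above about 30% together with a positive call from visual inspection of the well image, limit read from the data; inconclusive = inhibition above a set limit but visual check negative; inactive = inhibition not above a set limit, visual check negative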;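 also: nuclear over cytoplasmic p65 intensity ratio measured by imaging; 0% = IL-1B stimulated DMSO wells and 100% = unstimulated DMSO wells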
HUVEC tox IL1B: toxic to HUVEC cells under IL-1B stimulation | AID 845 | HUVEC cell count loss, Hoechst imaging, IL-1B stimulated | cell count reduction, % at 2 µM | hit rate 0.41% among 94,000;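 active = cell count reduction more than 3 SD above the screen-wide mean, cut at about 70% in these data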;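 also: normalized per plate to untreated control cells as the no-loss baseline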
Numbers without * were called inactive; ? = inconclusive; . = no result given.

SMILES	VCAM1 TNFa inh	IL1B NFkB pot	E-sel TNF inh	TNFa cytotox	IL1B NFkB inh	HUVEC tox IL1B
C=C(C)n1c(=O)[nH]c2ccccc21	6	-4	-5	-5	4	-98
CCOc1ccccc1NC(=O)CSc1nnc2ccc(-c3cccnc3)nn12	.	.	-77	.	.	.
CCC(C)NS(=O)(=O)c1ccc(OCC(=O)NCc2cccnc2)cc1 (centres undefined)	-1	-98	-1	-17	98*	80*
Cc1cc(-n2c(C)cc(C(=O)CN3C(=O)NC4(CCCCC4)C3=O)c2C)no1	-46	13	11	90*	-13	-22
O=C1NCC2=C1C(c1ccc(Br)cc1)Nc1ccccc1N2 (centres undefined)	16	-8	-4	-22	8	-14
O=C(c1cc2n(n1)C(C(F)(F)F)CC(c1ccco1)N2)N1CCc2ccccc2C1 (centres undefined)	9	-11	48	-15	11	75*
Clc1ccccc1N/N=C/c1ccc2c(c1)OCO2	.	.	4	.	.	.
CC1(C)CC(=O)C=C(Nc2ccc(S(N)(=O)=O)cc2)C1	-4	-34	-4	-4	34*	8
Cc1ccc(CNC(=O)C2CCC(=O)N2CCc2ccccc2)cc1 (centres undefined)	10	-13	-12	17	13	10
CN(CCC#N)C(=O)c1ccc(CNS(=O)(=O)c2ccc(F)cc2)cc1	-15	-100	29	0	100*	86*
O=c1c2c(-c3cccs3)csc2ncn1/N=C/c1ccc(OC(F)F)cc1	9	1	18	-29	-2	-98
O=C1/C(=C/c2cccs2)SC(=S)N1c1ccccc1	-2	-6	56*	-9	6	1
CC(C)(C)OC(=O)NNC(=O)NC12CC3CC(CC(C3)C1)C2	.	.	66*	.	.	.
Cc1ccc(S(=O)(=O)N2CCOCC2)cc1C(=O)O	.	.	2	.	.	.
CN1/C(=C/C(=O)c2nc(S(C)(=O)=O)ncc2Cl)C(C)(C)c2ccccc21	-9	-8	90*	17	8	-2
Cc1ccc(CCNC(=O)C2CCCN(S(=O)(=O)c3c(C)noc3C)C2)cc1 (centres undefined)	19	9	.	9	-9	-4
CC(C)C(=O)Nc1ccc(C(=O)NC2CCSC2=O)cc1 (centres undefined)	-5	9	31	-43	-10	-14
CCN(CC)CCC(=O)NN	.	.	-37	.	.	.
CC(=O)C1=C(C)NC(SCc2cccc3ccccc23)=C(C#N)C1c1ccco1 (centres undefined)	.	.	67*	.	.	.
O=S(=O)(NCc1cccnc1)c1cc(Cl)ccc1Cl	16	6	.	-22	-6	-4
CC(/C=C/c1ccco1)=N\NC(=O)c1cc(C)[nH]n1	3	2	100*	-18	-2	-43
CCn1cc(C(=O)Nc2nnc(C)s2)c(=O)c2cc(F)c(N3CCN(C(=O)c4ccco4)CC3)cc21	12	12	-18	-23	-12	-15
CCc1ccc(CN(C)C(=O)c2cc(COc3c(F)cccc3F)on2)cc1	.	.	83*	.	.	.
COC(=O)c1ccsc1-n1cc(C#N)c(=O)n(C)c1=O	.	.	-27	.	.	.
O=C(CCC(=O)OCC(=O)c1cccc([N+](=O)[O-])c1)Nc1ccccc1Cl	25	21	9	0	-21	-4
SMILES	VCAM1 TNFa inh	IL1B NFkB pot	E-sel TNF inh	TNFa cytotox	IL1B NFkB inh	HUVEC tox IL1B
COc1ccc(NC(=O)CSc2nnc(CCC(=O)Nc3ccc(C)c(Cl)c3)n2C)cc1	14	5	-57	-13	-5	-6
O=C(Nc1cccc(-c2cn3ccccc3n2)c1)c1cnccn1	49	17	-3	20	-17	1
Cc1ccc(NC(=O)Cn2nnc(-c3ccccc3NC(=O)c3cccs3)n2)cc1	60*	1	-70	55	-1	-10
CC1CCN(C(=O)CSc2nnc(CNc3ccc(F)cc3)n2Cc2ccco2)CC1	10	-32	.	-6	32*	84*
COc1ccc2nc(SCC(=O)N3CCN(c4ccccc4F)CC3)c(C#N)cc2c1	-8	-46	2	17	46*	1
O=C(NC(NC(=S)Nc1ccc(Cl)cc1Cl)C(Cl)(Cl)Cl)c1cccc([N+](=O)[O-])c1 (centres undefined)	-26	-12	17	29	12	-33
Cc1ccc(-c2nnn(CC(=O)NC3CCN(Cc4ccccc4)CC3)n2)cc1	-6	0	-8	-28	0	-36
CCNC(=O)COC(=O)c1sccc1C	.	.	-3	.	.	.
Cc1cccc(NC(=O)c2ccc(NS(=O)(=O)c3c(C)noc3C)cc2)c1	4	-1	100*	0	1	-15
Cc1ccc(C(=O)c2ccc(O)cc2)cc1C	.	.	4	.	.	.
O=S(=O)(c1ccc2c(c1)OCCCO2)N1CCNCC1	84*	2	.	84*	-2	10
COc1ccc([N+](=O)[O-])cc1NS(=O)(=O)c1ccc(Cl)c(C(=O)Nc2sc3c(c2C#N)CCCCC3)c1	.	.	-12	.	.	.
CC(NC(=O)NC(N)=O)(C(F)(F)F)C(F)(F)F	-23	41*	.	-2	-41	-25
Cc1cc(C)nc(N2CCCC(C(=O)NCc3ccccc3F)C2)n1 (centres undefined)	.	.	5	.	.	.
CN(C)S(=O)(=O)N(CC(=O)Nc1ccccc1F)c1ccccc1	13	6	-45	-4	-6	79*
CCOc1ccc(/C(O)=C2/C(=O)C(=O)N(c3nc(C)c(C)s3)C2c2ccco2)cc1 (centres undefined)	-9	-46	.	47	46*	19
O=C(Cn1nc(Cc2ccncc2)c2ccccc2c1=O)N1CCc2ccccc2C1	3	72*	.	2	-72	4
O=C(Nc1nnc(-c2ccco2)s1)C1CCN(S(=O)(=O)c2ccc(Cl)cc2)CC1	9	12	-17	-23	-12	-18
CN(CCC#N)C(=O)Cn1nc(Cc2ccncc2)c2ccccc2c1=O	4	5	5	-38	-5	-2
O=C(Cn1nnc(-c2ccc(Cl)cc2)n1)NC1CCN(Cc2ccccc2)CC1	-16	4	100*	-18	-4	19
CC(C)c1cc(NC(=O)CSc2nnc(-c3ccccc3F)n2C)on1	.	.	-32	.	.	.
COC(=O)c1ccsc1NC(=O)C1=COCCO1	25	-17	.	92*	17	33
Cc1ccc(C(=O)NCCSc2ccccc2)cc1S(=O)(=O)Nc1ccccc1	25	8	25	.	-16	-16
Clc1ccc(-c2noc(COc3ccccc3)n2)cc1	.	.	-6	.	.	.
CC(C)C(=O)Nc1ccc(C(=O)NNC(=O)NC2CCCCC2)cc1	36*	-11	-52	28	11	7
CCN(CC(=O)Nc1ccc([N+](=O)[O-])cc1OC)c1ccccc1	5	-10	-44	-7	10	-24
COC(=O)c1ccccc1NS(=O)(=O)c1ccc2c3c(cccc13)C(=O)N2	-19	-5	74*	11	5	2
CCCOc1ccc(N2CC(C(=O)Nc3ccccc3F)CC2=O)cc1 (centres undefined)	-28	8	-17	-5	-8	0

Source: PubChem BioAssay (Columbia University Molecular Screening Center)
